# KB-3-1 cytotox: kills parental KB-3-1 adenocarcinoma cells | KB-3-1 viability, CellTiter-Glo ATP luminescence, 72 h | Potency, µM (titrated, usually from 46.1 µM), hits mostly cytotoxic | hit rate 1.4% among 400,000 | AID 1347075; note: nearly all actives have a fitted effect of over 60% in size
#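 Cytotoxicity measured as CellTiter-Glo luminescence after 72 h at 37 C. Compound titrations were pinned onto drug-naive KB-3-1 parental adenocarcinoma cells grown in DMEM with 10% FBS, and normalized data fitted to concentration-response curves.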
# KB-V1 cytotox: KB-V1 MDR subline cytotoxicity | Potency, µM (top dose mostly 46.1 µM), most hits filed as cytotoxic | KB-V1 MDR cells viability, CellTiter-Glo, 72 h | hit rate 3.4% among 400,000 | AID 1347076; note: nearly all actives have a fitted effect of over 60% in size
#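 KB-V1 MDR subline cells in DMEM (phenol-red free, 10% FBS) exposed to compounds in qHTS concentration series for 72 h at 37 degrees C. Viability read by CellTiter-Glo luminescence; concentration-effect curves fitted after normalization and correction.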
# HT1080-NT tox: kills 2HG-producing HT-1080-NT fibrosarcoma cells; HT-1080-NT fibrosarcoma viability, CellTiter-Glo ATP luminescence, 48 h; Potency, µM (titrated, usually from 46.1 µM), inactives show top-dose activity, negative = less viability, most hits filed as cytotoxic; hit rate 1.6% among 360,000; AID 686970;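 note: NT is the 2HG producing partner of a matched IDH1 knockdown line; 0% = DMSO-treated cells and -100% = media-only wells without cells; nearly all actives have a fitted effect of over 55% in size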
#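 Fibrosarcoma NT cells, 750 per well in 5% FBS RPMI, were exposed to compound for 48 hours. Viability: CellTiter-Glo luminescence.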
# HT1080 IDH1KD tx: kills HT-1080 cells with IDH1 knockdown. Potency, µM (top dose mostly 46.1 µM), for the others: at the highest dose activity, negative = toxicity, actives largely listed as cytotoxic. AID 686971. hit rate 2% among 360,000. HT-1080 IDH1 knockdown viability, ATP luminescence, 48 h;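 note: 0% = DMSO wells and -100% = cell-free medium wells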
#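 Cytotoxicity counter-line: IDH1KD HT-1080, 48 h, CellTiter-Glo. Curves classed by r2, magnitude and activity.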
# * = called active by the depositor; i = inactive; u = inconclusive; x = no result shown; ! = a repeat was not active; [ ] = dose if it differs, or a comment. The list is not random: actives were taken first. Their share in the collection is about 5.7%. Calls come from the whole dose curve; as a rule, active = well fitted curve in the direction sought with a large enough effect; inconclusive = small, poorly fitted or top-dose-only effect, or another doubt; inactive = no such curve, though single readings can be large; an effect the other way counts as inactive or inconclusive. Unless noted, % is set by controls: 0 for no effect and ±100 for the full control effect; potency is the fitted concentration of half-maximal effect.
SMILES,KB-3-1 cytotox,KB-V1 cytotox,HT1080-NT tox,HT1080 IDH1KD tx
Cc1ccc2oc(-c3ccc(NC(=O)COc4ccccc4)cc3O)nc2c1,u,i,x,x
COc1ccc(S(=O)(=O)N(C)C[C@H]2Oc3c(NC(=O)Nc4ccc(C(F)(F)F)cc4)cccc3C(=O)N([C@H](C)CO)C[C@@H]2C)cc1,u,u,u,21µM*
Cc1ccccc1OCC(=O)Nc1nc(-c2ccncc2)cs1,i,15µM*,-16%,-10%
COCCn1c(SCc2nc(N)nc(Nc3ccccc3C)n2)nc2ccccc2c1=O,i,8.2µM*,-18%,4%
CCCCNc1c2c(nc3c(-c4ccccc4)c(C)nn13)CCC2,i,23µM*,7%,-5%
CCCCCCCCCCOC(=O)Cn1c(COc2ccccc2)[n+](C)c2ccccc21,i,i,-24%,-6%
O=c1c2cnn(-c3ccccc3)c2nc(-c2ccco2)n1-c1ccccc1,15µM*,5.2µM*,-24%,-20%
NC(=O)Nc1ccc(/C=C2\C=Cc3ccccc32)cc1,u,i,x,x
COc1c(Cl)cc(Cl)cc1/C=C/C(=O)c1ccc(NC(=O)c2cccs2)cc1,u,18µM*,21µM*,u
Cc1ccc(C)c(Cn2c(=O)n(CCCC(=O)NCc3ccco3)c(=O)c3sccc32)c1,5.8µM*,u,u,9.2µM*
CN(C)/C=N/C1=C(C#N)C(c2cccs2)c2ccc3ccccc3c2O1 (configuration not stated),2.6µM*,5.8µM*,7.3µM*,7.3µM*
CC1(Cc2ccccc2Cl)C(=O)Nc2ccc(OC(F)(F)F)cc21 (configuration not stated),i,i,u,29µM*
COc1ccccc1OCCn1c(=O)sc2ccccc21,i,15µM*,3%,-12%
O=C(N/N=C/c1ccc2c(c1)OCO2)c1ccc(COCC(F)(F)C(F)F)cc1,8.2µM*,i,1µM*,1.3µM*
Cn1cc([N+](=O)[O-])c(C(=O)Nc2sc3c(c2C#N)CCC3)n1,u,u,u,-5%
COc1ccccc1C(c1c(N)n(C)c(=O)n(C)c1=O)C(C)[N+](=O)[O-] (configuration not stated),i,i,-1%,-3%
Cc1ccccc1Cn1c2ccccc2c2cnn(CC(=O)NCCCc3ccccc3)c(=O)c21,i,i,x,x
COC(=O)c1c(-c2ccc3ccccc3c2)csc1NC(=O)Cc1ccc(OC)c(OC)c1,u,15µM*,-27%,-6%[9.24 µM]
CCN(CC)S(=O)(=O)c1cccc(C(=O)NCCc2ccccc2)c1,i,9.2µM*,-13%,-16%
CCC(C)Sc1ccc(-c2nc3cc(C)ccn3c2NC2CCCCC2)cc1 (configuration not stated),u,u,21µM*,u
Cc1ccc2nc(Nc3nc(CSc4nnc(C)s4)cc(=O)[nH]3)nc(C)c2c1,u,23µM*,0%,1%
CCCCOCCCNC(=O)C[C@@H]1C[C@@]2(C(=O)OCC)CCC=C2N(Cc2ccc3c(c2)OCO3)C1=O,i,u,-15%,0%
COc1cc(C(=O)OCC(=O)c2cc(C)n(C)c2C)cc(OC)c1OC,u,5.2µM*,u,u
CC(=O)NC(=S)NNC(=O)CCc1ccccc1,i,i,0%,-5%
COC(=O)c1cnc(Nc2nc(C(N)c3ccccc3Cl)cs2)nc1C(F)(F)F (configuration not stated),i,i,u,u
SMILES,KB-3-1 cytotox,KB-V1 cytotox,HT1080-NT tox,HT1080 IDH1KD tx
COc1cc(SC)ccc1C(=O)NCc1ccccc1,i,21µM*,13%,10%
CN1CC[C@]23c4ccccc4N[C@H]1[C@]21CCN(C)[C@H]3Nc2ccccc21,i,i,16%,-2%
CC(=O)c1c(C)oc2ccc(N(C(C)=O)S(=O)(=O)c3ccc(Br)cc3)cc12,i,u,-19%,-18%
C[C@@H]1CN([C@@H](C)CO)C(=O)Cc2cc(NC(=O)Nc3ccc(F)cc3)ccc2O[C@@H]1CN(C)Cc1ccc(Cl)c(Cl)c1,u,u,18µM*,u
CCC(=O)N1CCc2cc(S(=O)(=O)NCCC(=O)Nc3ccc(OC)c(OC)c3)ccc21,i,i,x,x
O=C(Cc1ccc(OCCCCc2ccccc2)cc1)NO,i,i,x,x
O=C(CCS(=O)(=O)c1cccc2nonc12)Nc1ccc(F)cc1F,i,u,x,x
O=C(Nc1cc(Cl)cc(Cl)c1)c1cnn2c1NC(=C1CC1)C=C2C(F)F,i,i,x,x
CCCCN(CC(O)COc1cccc(C)c1)CC(O)COc1cccc(C)c1 (configuration not stated),u,u,21µM*,18µM*
O=C(CCCc1nc2ccccc2s1)NCc1ccc(F)cc1,i,i,-14%,-11%
Cc1cc(C)c(S(=O)(=O)ON2C(=O)c3ccccc3C2=O)cc1C,i,i,u,10µM*
CCN(CC)c1ccc(NC(=O)c2ccc(=O)[nH]c2)cc1S(=O)(=O)Nc1ccccc1OC,10µM*,i,u,u
CCOCC(=O)Nc1nnc(COC)s1,i,i,11%,12%
Cc1ccc(CNC(=O)C2CCN(c3nc4ccc(C)cc4[nH]3)CC2)cc1,i,i,x,x
O=[N+]([O-])c1ccc2c(c1)/C(=C/c1ccc(C=S)cc1)C=C2,i,i,x,x
Cc1cc(S(=O)(=O)Nc2ccc3ccccc3c2)c(C)s1,u,3.3µM*,13µM*,14µM*
COc1cc(Cl)c(C)cc1Nc1nc2ccccc2n2cnnc12,i,i,x,x
Cc1ccccc1NS(=O)(=O)c1ccc(C(=O)N2CCCC2)cc1,i,21µM*,3%,6%
O=C(CC1CCCCC1)N1CCCC(c2nc(-c3ccc(S(=O)(=O)N4CCCC4)cc3)no2)C1 (configuration not stated),i,8.2µM*,u,-15%
N#Cc1cc2ccccc2nc1SCC(=O)Nc1ccccc1N1CCOCC1,i,4.6µM*,7%,0%
COc1ccc(-n2ncc(C(=O)NCc3cccs3)c2C2CCN(C(=O)OC(C)(C)C)CC2)cc1,i,i,x,x
C[C@@H]1CCCCO[C@H](CN(C)C(=O)c2ccncc2)[C@H](C)CN([C@@H](C)CO)C(=O)c2cc(NC(=O)c3ccccc3)ccc2O1,i,i,-7%,1%
Cc1ccc(C(=O)Nc2ccc(Br)cc2)cc1S(=O)(=O)NCc1ccccc1,u,i,x,x
CCOC(=O)c1ccc(NC(=O)Nc2nc3ccccc3s2)cc1,i,i,-2%,2%
O=C(NCc1ccccc1Cl)c1ccc2c(c1)nnn2C1CCCC1,i,i,x,x
CCc1cccc(NS(=O)(=O)c2cc(-c3cnc(C)o3)ccc2OC)c1,i,i,x,x
Cc1ccc(Cc2c(-c3ccco3)nc3ccc(Br)cn23)cc1,i,i,18µM*,16µM*
O=[N+]([O-])c1ccc(S(=O)Cc2ccccc2)c([N+](=O)[O-])c1 (configuration not stated),u,u,16µM*,16µM*
Cc1ccc(Oc2nc3c(c(=O)n(Cc4ccccc4F)c(=O)n3C)n2C)cc1,i,12µM*,-2%,8%
COc1cc(/C=N/NC(=O)c2c(-c3c(Cl)cccc3Cl)noc2C)ccc1OCC(N)=O,i,u,0%,-3%
